# Compound activity deposited in PubChem BioAssay by several laboratories.
# CYP2C19 inhib = inhibitors of human CYP2C19; inhibition, % at 5 µM; P33261; CYP2C19 Supersomes, luciferin-H EGE luminescence, 30 min; 96,000 compounds, 21% hits;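 active = CYP2C19 inhibition above a set limit at 5 µM in the primary screen, cut at about 50% in these data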;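 also: plate controls were negative control wells for no effect and 2.5 mM tranylcypromine positive control for full effect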
# Target sequence (P33261 whole entry, looked up): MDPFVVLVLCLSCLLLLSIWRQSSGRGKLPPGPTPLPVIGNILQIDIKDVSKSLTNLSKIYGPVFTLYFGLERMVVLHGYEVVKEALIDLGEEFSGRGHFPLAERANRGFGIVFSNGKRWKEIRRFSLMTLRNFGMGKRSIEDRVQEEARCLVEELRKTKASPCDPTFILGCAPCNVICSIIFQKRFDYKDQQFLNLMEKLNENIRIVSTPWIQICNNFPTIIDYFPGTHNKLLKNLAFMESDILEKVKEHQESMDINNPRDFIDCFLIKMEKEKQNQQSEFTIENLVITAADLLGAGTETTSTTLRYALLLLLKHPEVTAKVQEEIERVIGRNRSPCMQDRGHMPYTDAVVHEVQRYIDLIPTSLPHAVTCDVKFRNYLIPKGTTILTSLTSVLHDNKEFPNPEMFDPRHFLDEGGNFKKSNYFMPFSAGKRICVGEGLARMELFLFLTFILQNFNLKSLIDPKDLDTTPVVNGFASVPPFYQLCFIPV
# CYP2C9 inhib = blocks human cytochrome P450 2C9; P11712; CYP2C9 Supersomes, luciferin-H conversion, luminescence; inhibition, % at 5 µM; 96,000 compounds, 20% hits; AID 777;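 active = blocking of liver enzyme CYP2C9 beyond about 50% at 5 µM, limit read from the data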
# PostGolgi yeast = growth inhibition of a yeast mutant, post-Golgi transport screen; post-Golgi transport phenotypic cell assay; inhibition, % at 10 µM; 98,000 compounds, 0.9% hits;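 also: yeast cells grown in 1536-well plates; yeast grown about 18 h at 30C before absorbance read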
# CYP2C9 activ = increases human cytochrome P450 2C9 activity; P11712; recombinant CYP2C9, luciferin-H conversion, luminescence; active compounds read high; factor 1 = untreated enzyme, 0 = blocked; 96,000 compounds, 1.4% hits; activation factor at 5 µM;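 active = activation factor of 2 or more for CYP2C9 at a 5 µM dose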;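 also: 0 = sulfaphenazole-blocked wells and 1 = vehicle-only wells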
# PostGolgi ctrl = growth of the yeast control strain, post-Golgi counter-screen | inhibition, % at 10 µM | AID 738 | efflux-deficient yeast background strain, growth absorbance A615, 16 h | 98,000 compounds, 5% hits
# CYP2C19 act = activators of human cytochrome P450 2C19 | P33261 | recombinant CYP2C19, luciferin-H EGE luminescence; active compounds read high; 0 = fully inhibited enzyme, 1 = untreated enzyme | activation factor at 5 µM | 96,000 tested, under 10 active;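 active = activation factor of at least 2 at 5 µM in the primary screen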;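 also: 0 = wells with 2.5 mM tranylcypromine and 1 = vehicle-only wells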
# Active calls of the source: *; . = not tested or not shown. Rows were chosen to be rich in hits. Some 32% of all compounds tested hit in one or more screens of this group. Rule as the data show it, unless noted: active = inhibition above about 30%; inactive = the rest.
SMILES,CYP2C19 inhib,CYP2C9 inhib,PostGolgi yeast,CYP2C9 activ,PostGolgi ctrl,CYP2C19 act
O=C(Nc1nnc(-c2ccccc2)o1)Nc1ccccc1Cl,56.5*,34.4,7.2,0.7,-0.3,0.4
COc1ccc(C(=O)NNC(=O)CN2CCC(n3nnc4cc(C(F)(F)F)ccc43)CC2)cc1,3.6,21.0,4.8,0.8,8.9,1
Cc1ccc(SCCNC(=O)C(CO)(CO)CO)cc1,-5.1,-8.4,-7.4,1.1,3.0,1.1
Cc1nc(C)c(C(=O)Nc2ccc(Oc3ccccc3)cc2)o1,13.2,16.8,-6.1,0.8,1.0,0.9
COC(=O)c1cc(-c2c[nH]c3ccccc23)n[nH]1,85.4*,83.6*,1.7,0.2,27.0,0.1
CCOC(=O)Cc1nnc(NC(=O)c2ncn[nH]2)s1,0.9,-3.1,11.9,1,3.7,1
Cc1ccc(C2=N/C(=C\c3cccs3)C(=O)N2Nc2ccccc2)cc1,-11.7,15.6,10.9,0.8,31.9*,1.1
OCCn1c(-c2ccc3c(c2)OCO3)csc1=Nc1ccccc1,96.1*,86.6*,5.3,0.1,24.3,0
COc1ccc(C)cc1NC(=O)CN1C(=O)c2ccccc2S1(=O)=O,1.4,-11.4,6.2,1.1,0.0,1
CN(C)c1ccc(N/C=C/C(=O)C(C)(C)C)cc1,3.5,32.0,5.3,0.7,6.8,1
CC(NC(=O)C1CCCN(S(=O)(=O)c2cnc[nH]2)C1)c1ccccc1 (stereo not drawn),69.8*,73.7*,-4.8,0.3,0.3,0.3
CS(=O)(=O)c1ccc(Sc2nc3ccccc3[nH]2)c([N+](=O)[O-])c1,91.2*,78.6*,8.2,0.2,5.8,0.1
Cc1cc(C)nc(N(C#N)CN2C(=O)c3ccccc3C2=O)n1,-5.3,-180.0,-2.5,2.8*,4.9,1.1
O=C(NCCNS(=O)(=O)c1ccccc1)N1CCOCC1,-5.1,1.1,-8.0,1,25.2,1.1
CCN(CC)C(=O)c1c(NC(=O)c2ccccc2)sc(C)c1C,72.9*,24.5,18.5,0.8,1.9,0.3
Cc1cc(C)nc(/N=C2\NC(=O)CC(C(=O)O)N2CCc2c[nH]c3ccccc23)n1 (stereo not drawn),14.9,6.6,0.7,0.9,2.7,0.9
Cc1ccc2[nH]c(=O)c(C(c3nnnn3Cc3ccccc3)N3CCc4ccccc43)cc2c1 (stereo not drawn),17.2,10.9,-8.1,0.9,9.8,0.8
O=C(NC(NC(=S)Nc1ccc(Cl)cc1Cl)C(Cl)(Cl)Cl)c1cccc([N+](=O)[O-])c1 (stereo not drawn),7.1,88.5*,4.2,0.1,9.3,0.9
COc1ccc(C2(O)CCN(CC(=O)Nc3nccs3)CC2)c(OC)c1,42.3,14.1,3.5,0.9,4.0,0.6
O=C(NCc1ccncc1)/C(=N/O)c1ccccc1,32.6,44.7,9.5,0.6,5.1,0.7
Brc1ccc(Oc2ncc(CN3CCN(c4ccccc4)CC3)s2)cc1,57.3*,70.7*,-5.2,0.3,3.7,0.4
NC(=O)C1CCN(C(=O)CN2CCN(c3cccc(C(F)(F)F)c3)CC2)CC1,-6.0,-0.2,-7.2,1,3.9,1.1
Cc1cccc2cc(CN(Cc3nnnn3Cc3ccco3)C3CCCC3)c3nnnn3c12,92.3*,93.8*,16.6,0.1,42.6*,0.1
C=CCn1c(NC(=O)c2ccc(C)cc2)c(C#N)sc1=N,-1.7,-9.0,-5.5,1.1,3.6,1
CCOC(=O)C1=C(N)Oc2cc(C)[nH]c(=O)c2C1c1ccncc1 (stereo not drawn),74.6*,74.3*,-6.1,0.3,3.4,0.3
SMILES,CYP2C19 inhib,CYP2C9 inhib,PostGolgi yeast,CYP2C9 activ,PostGolgi ctrl,CYP2C19 act
CCCn1nnc(NC(=O)c2cc3ccccc3o2)n1,9.8,14.4,-1.0,0.9,-4.8,0.9
N#CCCNC(=O)CCN1CCOCC1,-21.3,-11.6,-5.8,1.1,6.4,1.2
COc1ccc(C(c2sc3nc(C)nn3c2O)N2CCC3(CC2)OCCO3)cc1 (stereo not drawn),44.9,11.3,15.3,0.9,2.7,0.6
CC(CN1CCCCC1)OC(=O)C1c2ccccc2Oc2ccccc21 (stereo not drawn),71.6*,-17.0,9.9,1.2,10.3,0.3
O=C(NCC(F)(F)F)N1CCOCC1,-19.1,-19.1,9.1,1.2,4.3,1.2
c1ccc2c(SCc3cn4cccnc4n3)ncnc2c1,54.0*,2.5,4.5,1,-0.7,0.5
O=C(Nc1ccccc1)c1cc(N2CCOCC2)nc2ccccc12,19.6,51.0*,11.2,0.5,13.6,0.8
COc1cccc(-c2csc3nnc(SCC(=O)NCc4cccs4)n23)c1,59.1*,39.5,-0.8,0.6,8.7,0.4
CC(Cc1cccs1)NC(=O)Nc1ccccc1 (stereo not drawn),89.3*,57.1*,-1.1,0.4,-2.8,0.1
O=C(CSc1cn(CCNC(=O)c2ccccc2)c2ccccc12)NCc1ccco1,99.0*,97.2*,-0.4,0,0.0,0
CN(/C(=N\S(=O)(=O)c1ccccc1)C(F)(F)F)c1ccccc1,28.8,-2.6,-6.8,1,-5.8,0.7
Cc1cc(N2CCN(C(=O)c3ccco3)CC2)n2nc(-c3cccc(F)c3)cc2n1,83.4*,87.5*,-7.2,0.1,46.8*,0.2
O=C(CCNS(=O)(=O)c1ccc(Cl)cc1)NCc1cccnc1,44.1,23.7,-1.1,0.8,-9.3,0.6
COc1cc(OC)cc(-c2cc3nc(C)cc(N4CCN(C(=O)c5ccco5)CC4)n3n2)c1,54.6*,29.0,-11.2,0.7,30.2*,0.5
CCOC(=O)C1/C(=N\O)CC(C)(O)C(C(=O)OCC)C1c1ccc(OC)c(OC)c1 (stereo not drawn),5.7,3.4,6.7,1,9.8,0.9
Cc1cc(C(=O)NCC(c2ccco2)N(C)C)no1 (stereo not drawn),6.0,6.6,5.2,0.9,3.2,0.9
Cc1cc(C(=O)O)c(CSCc2cc(C(=O)O)oc2C)o1,22.3,-74.6,-13.7,1.7,4.7,0.8
Cc1nc(N2CCOCC2)c(C#N)c(C)c1Br,55.6*,20.1,-0.2,0.8,-1.2,0.4
Cc1cc(N2CCN(S(=O)(=O)c3ccc(Cl)cc3)CC2)c2ccccc2n1,82.4*,40.5,0.2,0.6,8.4,0.2
CCOC(=O)COc1ccc2c(c1)c(C(=O)OCC)c(C)n2CC,80.3*,40.3,-4.0,0.6,5.9,0.2
CCC(=O)N1CCCc2cc(S(=O)(=O)N3CCCc4ccccc43)ccc21,20.9,-63.3,17.2,1.6,35.2*,0.8
CC(C)C(c1nnnn1Cc1ccc(F)cc1)N1CCN(C2CCCCC2)CC1 (stereo not drawn),-1.9,5.0,-0.2,0.9,7.1,1
